# Measurements from PubChem BioAssay AID2685 (National Center for Advancing Translational Sciences (NCATS), 2010).
# The campaign covered roughly 320,000 compounds. About 2,100 (0.66%) were called active. Not shown: some 53% with an inconclusive outcome. Calls follow the shape of the dose curve; as a rule, active = well fitted inhibition curve with a large enough effect in the signal ratio, with a control signal flat (not every such curve was filed as active); inconclusive = small, poorly fitted or top-dose-only effect, or effect the other way, or a change in a side signal; inactive = flat fitted curve, though single readings scatter; the % refers to the signal ratio. The full list was thinned out, with actives kept by preference.
# Experiment: qHTS Assay for Lipid Storage Modulators in Drosophila S3 Cells;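 as to cell number change: cells counted by Cell Tracker Red CMTPX staining in the red channel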; as to lipid storage change, negative = inhibition: % is scaled to controls: 0 for no effect and ±100 for the full control effect
# Conditions: BODIPY lipid droplet fluorescence, 18-24 h, cells fed with added oleic acid; cell number change: measured here: cell count max response; series mostly up to 46.1 µM; lipid storage change, negative = inhibition: at the top concentration
# How it was run: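 Drosophila S3 cells got compounds at several concentrations plus oleic acid (400 uM solution). Laser-scanning cytometry with 488 nm excitation read lipid droplets at 500-530 nm and cells at 575-640 nm. Percent activity was relative to 20 uM Triacsin C.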
# Potency is read from the fitted curve at half-maximal effect.
SMILES,outcome,Potency,cell number change,"lipid storage change, negative = inhibition"
CCCCOc1ccc(-c2nnc(-c3cc[n+](C)cc3)o2)cc1,–,–,0.955%,23.6% (inactive)
COc1ccc(CCNC(=O)C2CC3Cn4c(nc5ccccc54)C3N2C)cc1 (configuration not stated),–,–,-10.7%,6.16% (inactive)
Clc1ccc(CNC2CCCC2)c(Cl)c1,–,–,-13.9%,-3.52% (inactive)
COc1cc(/C=C2\C(=N)N3N=CSC3=NC2=O)ccc1OS(=O)(=O)c1ccccc1,–,2.06 µM (active),-21.2%,–
CCCN(CCC)Cc1c(C(=O)N/N=C/c2ccco2)nnn1-c1nonc1N,–,–,1.25%,4.78% (inactive)
CC(C)(C)C1CCC(C(=O)Nc2ccc(N3CCOCC3)cc2N2CCOCC2)CC1 (configuration not stated),–,0.0731 µM (active),2.76%,–
CC(=O)CSc1cc(-c2ccccc2)nc2ncnn12,–,–,-21.4%,1.07% (inactive)
CCc1noc(C)c1C(=O)Nc1ccc(F)c(F)c1F,inactive,–,-3.41%,–
O=C(CSC1=NS(=O)(=O)c2ccccc2N1)Nc1ccccc1F,–,6.51 µM (active),-3.42%,–
O=C(CN1CCC(C(=O)c2ccc(F)cc2)CC1)Nc1ccc(F)cc1,inactive,–,-11.2%,–
CCCCNCc1cc2ccccc2o1,–,–,-14.5%,-15.4% (inactive)
CC(SCc1ccccc1)C(=O)Nc1ccccc1-c1ccccc1 (configuration not stated),–,–,8.62%,-6.56% (inactive)
Cc1ccc(C)c(NC(=S)NCc2cccs2)c1,inactive,–,-1.36%,–
CC1(C)CC(N2CCOCC2)=CC(=[N+]2CCOCC2)C1,–,–,3.66%,-5.61% (inactive)
CC(C)Oc1ccc(C(=O)Nc2ccc3c(c2)n(C)c(=O)n3C)cc1,–,18.4 µM (active),-24.3%,–
O=C(OCCCN=C1NS(=O)(=O)c2ccccc21)c1ccc(F)cc1,–,–,-17.4%,19.4% (inactive)
Cc1cccc(-c2nnc(SCC(=O)O)n2Cc2ccccc2)c1,–,–,-0.739%,6.73% (inactive)
O=C(NCC1CCCC(CNC(=O)Nc2ccc(Cl)cn2)C1)Nc1ccc(Cl)cn1 (configuration not stated),–,0.082 µM (active),-15.8%,–
CC(C)CCNC(=O)CN(C(=O)CCC(=O)Nc1nccs1)C1CCCCC1,–,1.3 µM (active),-4.17%,–
COc1ccc(S(=O)(=O)N2CCN(CC(=O)NCCc3cccs3)CC2)cc1,inactive,–,-24.5%,–
COc1ccc(NC2CCCN(C(=O)COc3ccc(C)cc3)C2)cc1 (configuration not stated),–,2.06 µM (active),-19.8%,–
Cc1cc(NC(=O)c2cccs2)ncc1NC(=O)c1cccc(F)c1,–,–,0.447%,-8.75% (inactive)
Cc1cc(NS(=O)(=O)c2ccc(NC(=O)COc3ccc(Br)cc3)cc2)nc(C)n1,–,18.4 µM (active),–,–

SMILES,outcome,Potency,cell number change,"lipid storage change, negative = inhibition"
C=CCn1c(=N)n(CC(=O)OCC)c2ccccc21,–,–,2.48%,-3.21% (inactive)
O=C(/C=C/Nc1ccc(Br)cn1)c1cccc(OC(F)F)c1,–,–,16.6%,0.169% (inactive)
COc1ccc(Cl)cc1NC(=O)C1CCCN(S(=O)(=O)c2cccc3nonc23)C1 (configuration not stated),–,–,8.35%,6.59% (inactive)
N=c1c(C(=O)NCc2ccccc2)cc2c(=O)n3ccccc3nc2n1CCCN1CCOCC1,inactive,–,-5.03%,–
O=C(Nc1ccccc1)OC(CN1CCCCC1)C(F)(F)F (configuration not stated),–,–,-2.34%,7.04% (inactive)
COc1ccccc1NC(=O)/C(C#N)=C/c1ccncc1,–,1.16 µM (active),-3.78%,–
O=C(COC(=O)c1cc(-c2ccccc2)nc2ccccc12)Nc1ccc2c(c1)OCO2,inactive,–,2.4%,–
CCN(CC(=O)Nc1cccc(S(=O)(=O)N2CCOCC2)c1)Cc1ccccc1,–,–,–,-10.6% [at 0.0737 µM] (inactive)
Cc1cc(=O)oc2cc(OCc3ccc(C(=O)OCC(=O)NC4CCS(=O)(=O)C4)cc3)ccc12 (configuration not stated),–,–,8.28%,6.62% (inactive)
O=C(CSc1nc2ccccc2c(=O)n1-c1ccc(F)cc1)NC1CCS(=O)(=O)C1 (configuration not stated),–,–,–,-12.7% (inactive)
Cc1ccc(C(=O)NCc2ccco2)cc1S(=O)(=O)N1CCOCC1,–,–,-14.2%,-5.7% (inactive)
Cc1ccccc1OCC(=O)OCC(=O)NC1CCCCCC1,inactive [at 0.0737 µM],–,-24.2%,–
Cc1nc(C)c(C(=O)NCc2ccccc2Cl)o1,–,8.2 µM (active),-27.9%,–
CCn1c(SCC(=O)Nc2nccs2)nnc1-c1cc2cccc(OC)c2o1,–,1.84 µM (active),-5.05%,–
Cc1ccccc1-n1c(Cn2c(=O)sc3ccccc32)nnc1SCC(=O)N1CCOCC1,–,–,-4.41%,-10.7% (inactive)
COc1ccc(NC(=O)c2cccc([N+](=O)[O-])c2)cc1,–,–,0.213%,-3.42% (inactive)
O=C(N/N=C/c1ccc(O)cc1)c1csc2c1CCCC2,–,–,–,-8.69% (inactive)
O=C(Cc1ccc(F)cc1)NCCc1ccc(F)cc1,–,–,-3.73%,0.497% (inactive)
COc1ccc(Cl)cc1NC(=O)C(C)OC(=O)C1=NNC(=O)CC1 (configuration not stated),–,–,-0.986%,13.5% (inactive)
Cc1cc2c(cc(C(=O)OC(C(=O)NC3CCCCC3)C(C)C)n2C)o1 (configuration not stated),–,1.46 µM (active),-21.3%,–
COC(=O)c1cc(OC)c(OC)cc1NC(=S)NC(=O)c1ccco1,–,18.4 µM (active),-15.6%,–
Cc1ccc(C)c(CN2CCC(CNC(=O)Nc3ccc(F)c(Cl)c3)CC2)c1,–,–,-7.91%,-20.7% (inactive)
O=C(NNC(=O)c1csc(-c2cccnc2)n1)c1ccccc1,inactive,–,5.13%,–

SMILES,outcome,Potency,cell number change,"lipid storage change, negative = inhibition"
Cc1cc(SCC(=O)Nc2cccc(S(N)(=O)=O)c2)c(C)cc1Br,–,–,15.2%,-2.43% (inactive)
CCOc1cc(C(=O)N=c2sccn2C)ccc1OC(F)F,–,11.6 µM (active),-22.3%,–
Cc1ccc(S(=O)(=O)N2CCC(=O)N(CCOCc3ccccc3C)CC2)cc1,–,–,-1.04%,27.7% (inactive)
COc1ccc(CNC(=O)c2cccnc2Sc2ccc(C)c(C)c2)cc1,–,–,-8.63%,12.2% (inactive)
O=C(c1ccco1)N1CCN(c2cc(=O)n(-c3ccc(Cl)cc3)c(=O)[nH]2)CC1,inactive,–,–,–
COc1ccc(CN(CC2CCC(C(=O)O)CC2)C(=S)Nc2cc(C)cc(C)c2)cc1 (configuration not stated),inactive,–,-1.54%,–
CCCC(=O)NCCSC,–,–,-17.4%,5.9% (inactive)
Cc1nc(N2CCCCC2)c2c(-c3cccs3)csc2n1,inactive,–,4.97%,–
Cc1nn(Cc2ccc(Cl)cc2)c(C)c1NC(=O)C(c1ccccc1)c1ccccc1,–,23.1 µM (active),-18.5%,–
O=C(NCCc1ccc(Cl)cc1)c1ccc(CS(=O)Cc2ccc(Cl)cc2)o1 (configuration not stated),inactive,–,–,–
CCCCc1c(O)nc(SCC(=O)c2ccccc2)n(-c2ccccc2OC)c1=O,–,–,11.3%,1.38% (inactive)
O=C1CC(c2ccco2)CC(O)=C1C=Nc1ccccc1-c1ccccc1 (configuration not stated),–,–,5.01%,2.69% (inactive)
CCCN(CC(=O)Nc1ccccc1OC)C(=O)CCC(=O)c1ccc(F)cc1,–,0.82 µM (active),-6.3%,–
CC(C)(C)C1CCC2(CC1)SCC(=O)N2c1ccccc1 (configuration not stated),–,–,-2.85%,9.11% (inactive)
CC(C)(C)c1ccc(C(=O)NC(=S)N2CCOCC2)cc1,inactive [at 0.369 µM],–,8.33%,–
COc1ccc(NC(=O)c2ccc(C(=O)Nc3ccc(OC)cc3OC)cc2)c(OC)c1,–,–,1.2%,-1.09% (inactive)
CCCCNCC1C(Oc2ccc(Cl)cc2)C(=O)N1c1ccccc1C (configuration not stated),–,–,–,-32% (inactive)
N#Cc1cncc(-c2ccc3c(c2)OCCOCCOCCOCCOCCO3)n1,–,–,3.78%,9.67% (inactive)
CC(=O)CSc1ncnc2nc[nH]c12,–,–,–,1.08% (inactive)
O=C1CN(c2nc(-c3cccs3)nc3sc4c(c23)CCCC4)CCN1,–,1.64 µM (active),-27.1%,–
CCOC(=O)c1ccc(NC(=S)NNC(=O)c2cc(-c3cccnc3)nc3ccccc23)cc1,–,–,-10.9%,-22.8% (inactive)
NC(=O)COc1c(-c2ccccc2)oc2ccccc2c1=O,–,–,0.203%,28.7% (inactive)
COc1cc(C(C[N+](=O)[O-])c2c(C)[nH]c3ccccc23)ccc1O (configuration not stated),–,–,20.5%,6.04% (inactive)

SMILES,outcome,Potency,cell number change,"lipid storage change, negative = inhibition"
Cc1cc(C)cc(NC(=O)CN2CCN(c3ncccn3)CC2)c1,–,–,8.39%,-4.58% (inactive)
CCOC(=O)c1[nH]c2ccccc2c1NC(=O)c1nonc1C,–,2.06 µM (active),103%,–
CN(Cc1ccccc1)C(=O)COC(=O)c1ccccc1Nc1ccccc1,–,–,-9.93%,-5.27% (inactive)
COc1ccc(C(=O)N2CCN(S(=O)(=O)c3ccc(C)cc3)CC2)cc1S(=O)(=O)N1CCOCC1,–,–,3.33%,-18.5% (inactive)
CCOc1ccccc1NC(=S)NC1CC2CCC1C2 (configuration not stated),inactive,–,6.16%,–
CN1CCN(c2ccc(NC(=O)c3ccc(-c4cccc([N+](=O)[O-])c4)o3)cc2)CC1,–,–,17.7%,17.2% (inactive)
CN(C)CCN(C(=O)c1ccc(C(=O)c2ccccc2)cc1)c1nc2cc3c(cc2s1)OCO3,–,–,29%,18.9% (inactive)
COc1ccc2c(c1)C(C)=CC(C)(C)N2S(=O)(=O)c1ccc(C)cc1,–,–,5.92%,8.71% (inactive)
Cc1c(C(=O)OCC(=O)NCc2ccco2)oc2ccccc12,–,–,-15.4%,6.66% (inactive)
O=C(CSc1ccccn1)N1CCN(c2ncc(C(F)(F)F)cc2Cl)CC1,–,–,6.61%,4.42% (inactive)
Cc1nc(NC2=NCN(CCCN3CCOCC3)CN2)nc2c(C)cccc12,inactive,–,–,–
COc1ccc(NC(=O)Cc2ccc(C)c(C)c2)cc1Cl,–,–,-32.8%,-18.4% (inactive)
O=C(Nc1ccccc1)c1cccc(N2C(=O)C3C4C=CC(C5CC45)C3C2=O)c1 (configuration not stated),–,16.4 µM (active),-4.48%,–
Cn1cc([N+](=O)[O-])c(C(=O)Nc2ccc(Br)cn2)n1,–,–,–,1.79% (inactive)
O=C(Cn1cccc1C(=O)c1ccccc1)NCCc1ccccc1,inactive,–,–,–
C/C(N)=C(/C#N)C(=O)COC(=O)c1ccc(NC(N)=O)cc1,–,–,13.4%,7.52% (inactive)
Cc1ccc(CSCC(=O)NCc2ccco2)cc1,–,–,14.7%,-0.179% (inactive)
CNC(=O)/C(C#N)=C/c1c(F)cccc1Cl,–,10.3 µM (active),-9.91%,–
COc1ccc(/C=C2\SC(=S)N(CC(=O)NC3CCS(=O)(=O)C3)C2=O)cc1 (configuration not stated),–,–,5.36%,5.31% (inactive)
O=C(Nc1cccc(F)c1)c1cccc(S(=O)(=O)N2CCOCC2)c1,inactive,–,-12.5%,–
C=CCn1c(SC(F)F)nc2scc(-c3ccco3)c2c1=O,–,0.058 µM (active),0.451%,–
CCCCn1nc(NS(=O)(=O)c2cccc3nonc23)c2cc3cccc(C)c3nc21,–,–,–,-12.1% (inactive)
Cc1cccc(N2CCN(c3ccc(N4C(=O)CCCC4=O)cc3[N+](=O)[O-])CC2)c1C,–,–,4.71%,11.2% (inactive)
